We go through nine compounds from PubChem BioAssay (NCI).

Structures are written as SMILES. About 79,000 compounds went through this panel and 15% of them were active in at least one assay; those are over-represented in the sample as a whole. Values without a mark were called inactive. The source made the active and inactive calls. No stated cut-off is given here; in the data, active means growth inhibition above about 70%; inactive means the rest.

Assay [1] can be described thus: NCI Yeast Anticancer Drug Screen. Data for the rad50 strain (AID 155).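 Further: 0% = growth of vehicle-only cultures of the same strain.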 The following applies: S. cerevisiae rad50 strain growth inhibition, stronger effect = higher value. A digest of the protocol:
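Compounds were tested on a yeast strain with an engineered DNA damage repair alteration; the reported value is growth inhibition normalised to vehicle treatment.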

Assay [2] can be described thus: NCI Yeast Anticancer Drug Screen. Data for the mec2-1 strain (AID 157). The following applies: S. cerevisiae mec2-1 strain, stronger effect = higher value. A digest of the protocol:
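Strain: mec2-1 (DNA repair/cell cycle alteration). Compound exposure, then growth measured; inhibition expressed relative to vehicle.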

The nature of assay [3]: NCI Yeast Anticancer Drug Screen. Data for the sgs1 mgt1 strain (AID 161).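 Further: 0% = growth of cultures given vehicle only.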 The following applies: S. cerevisiae sgs1 mgt1 strain, stronger effect = higher value. Summed up:
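Mutant yeast exposed to compound; growth scored against vehicle-only wells.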

Assay [4] can be described thus: NCI Yeast Anticancer Drug Screen. Data for the cln2 rad14 strain (AID 165).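 Further: 0% = growth equal to vehicle treated cultures.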 The following applies: S. cerevisiae cln2 rad14 strain, stronger effect = higher value. Summed up: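 Compounds are applied to the cln2 rad14 yeast strain, and growth is then compared with that of vehicle-treated cultures to give inhibition.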
Assay [5] in a line: NCI Yeast Anticancer Drug Screen. Data for the bub3 strain (AID 167). The following applies: S. cerevisiae bub3 mutant strain, stronger effect = higher value. Summed up:
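Growth of a checkpoint-deficient yeast mutant is measured after compound exposure. Values represent inhibition relative to vehicle.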

Assay [6] can be described thus: NCI Yeast Anticancer Drug Screen. Data for the mlh1 rad18 strain (AID 175). The following applies: S. cerevisiae mlh1 rad18 strain growth inhibition, stronger effect = higher value. A digest of the protocol:
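Read-out is yeast growth inhibition, calculated against vehicle-only controls. The compound was applied to a strain engineered with DNA damage repair alterations.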

The mark [7] stands for this setting: at 5.0 µM (retest, dose inferred, filed as 0.5).
[8] abbreviates: at 50.0 µM (retest, dose inferred, filed as 5.0).

As to `CCOC(=O)c1cnc2ccc(C3CCCCC3)cc2c1Nc1ccc2c(c1)OCO2`, the growth inhibition is -15% in assay [1] (setting [7]); 91% (active) in assay [1] (setting [8]); 11.1% in assay [1] (at 50.0 µM); -4% in assay [2] (setting [7]); 95% (active) in assay [2] (setting [8]); -8.35% in assay [2] (at 50.0 µM). The growth inhibition in assay [3] (setting [7]) is -23%; in assay [3] (setting [8]), 96% (active); in assay [3] (at 50.0 µM), 5.15%; in assay [4] (setting [7]) it was -9%; in assay [4] (setting [8]), 92% (active); in assay [4] (at 50.0 µM), -12.8%. Besides, the growth inhibition in assay [5] (setting [7]) is 3%; in assay [5] (setting [8]), 93% (active); in assay [5] (at 50.0 µM) it was -7.25%; in assay [6] (setting [7]), -3%; in assay [6] (setting [8]), 93% (active); in assay [6] (at 50.0 µM), 25.4%.

Take `C=CCOC(=O)C#CCCCC`: the growth inhibition is -3% in assay [1] (setting [7]); 1% in assay [1] (setting [8]); -5.25% in assay [1] (at 50.0 µM); 3% in assay [2] (setting [7]); 2% in assay [2] (setting [8]); 19.6% in assay [2] (at 50.0 µM). In addition, the growth inhibition is -2% in assay [3] (setting [7]); 2% in assay [3] (setting [8]); 15.7% in assay [3] (at 50.0 µM); -5% in assay [4] (setting [7]); 5% in assay [4] (setting [8]); 87.8% (active) in assay [4] (at 50.0 µM). Besides, the growth inhibition in assay [5] (setting [7]) was -1%; in assay [5] (setting [8]) it was 11%; in assay [5] (at 50.0 µM), -12.8%; in assay [6] (setting [7]) it was -1%; in assay [6] (setting [8]), 6%; in assay [6] (at 50.0 µM), -12.3%.

For `CCOC(=O)C1CN(CCCCCCN2CC(C(=O)OCC)C(=O)C2=O)C(=O)C1=O` (configuration not stated), the growth inhibition was -11% in assay [1] (setting [7]); 4% in assay [1] (setting [8]); 22.1% in assay [1] (at 50.0 µM); 2% in assay [2] (setting [7]); 1% in assay [2] (setting [8]); 3.1% in assay [2] (at 50.0 µM). Moreover, the growth inhibition in assay [3] (setting [7]) is -21%; in assay [3] (setting [8]), 3%; in assay [3] (at 50.0 µM) it was 28.5%; in assay [4] (setting [7]), 4%; in assay [4] (setting [8]), 0%; in assay [4] (at 50.0 µM) it was 52.9%. Also, the growth inhibition in assay [5] (setting [7]) is 0%; in assay [5] (setting [8]), 2%; in assay [5] (at 50.0 µM), 0.05%; in assay [6] (setting [7]), -2%; in assay [6] (setting [8]), 0%; in assay [6] (at 50.0 µM) it was 30.4%.

Take `COC(=O)N1C2C=CC(=O)C(C=C2)N1C(=O)OC` (configuration not stated): the growth inhibition is -3% in assay [1] (setting [7]); 30% in assay [1] (setting [8]); 33.9% in assay [1] (at 50.0 µM); 2% in assay [2] (setting [7]); 38% in assay [2] (setting [8]); 53.2% in assay [2] (at 50.0 µM). Moreover, the growth inhibition in assay [3] (setting [7]) is 0%; in assay [3] (setting [8]) it was 58%; in assay [3] (at 50.0 µM), 47%; in assay [4] (setting [7]), 1%; in assay [4] (setting [8]), 23%; in assay [4] (at 50.0 µM) it was 36.4%. The growth inhibition in assay [5] (setting [7]) was -1%; in assay [5] (setting [8]), 34%; in assay [5] (at 50.0 µM), 60.6%; in assay [6] (setting [7]), 18%; in assay [6] (setting [8]), 79% (active); in assay [6] (at 50.0 µM) it was 85% (active).

Consider `COc1ccc2nc3cc([N+](=O)[O-])ccc3c(NCCO)c2c1`, for which the growth inhibition in assay [1] (setting [7]) was -24%; in assay [1] (setting [8]), 77% (active); in assay [1] (at 50.0 µM), 58.5%; in assay [2] (setting [7]), -9%; in assay [2] (setting [8]) it was 66%; in assay [2] (at 50.0 µM) it was 47.8%. Further, the growth inhibition in assay [3] (setting [7]) is -26%; in assay [3] (setting [8]), 80% (active); in assay [3] (at 50.0 µM), 44.6%; in assay [4] (setting [7]), -6%; in assay [4] (setting [8]) it was 89% (active); in assay [4] (at 50.0 µM), 75.1% (active). In addition, the growth inhibition in assay [5] (setting [7]) is -18%; in assay [5] (setting [8]), 30%; in assay [5] (at 50.0 µM), 49%; in assay [6] (setting [7]), 4%; in assay [6] (setting [8]) it was 82% (active); in assay [6] (at 50.0 µM), 49.9%.

With `O=C(Nc1ccc(Cl)cc1Cl)OC(Cn1cncn1)c1ccc(Cl)cc1Cl` (configuration not stated), the growth inhibition in assay [1] (setting [7]) was 71% (active); in assay [1] (setting [8]), 71% (active); in assay [1] (at 50.0 µM), 91.2% (active); in assay [2] (setting [7]), 67%; in assay [2] (setting [8]), 67%; in assay [2] (at 50.0 µM), 91.4% (active). Also, the growth inhibition was 77% (active) in assay [3] (setting [7]); 77% (active) in assay [3] (setting [8]); 90.5% (active) in assay [3] (at 50.0 µM); 66% in assay [4] (setting [7]); 66% in assay [4] (setting [8]); 88.7% (active) in assay [4] (at 50.0 µM). The growth inhibition in assay [5] (setting [7]) was 72% (active); in assay [5] (setting [8]), 72% (active); in assay [5] (at 50.0 µM), 92.5% (active); in assay [6] (setting [7]) it was 77% (active); in assay [6] (setting [8]), 77% (active); in assay [6] (at 50.0 µM), 90.5% (active).

In the case of `Nc1nccc2c1ncn2C1C=C(CO)C(O)C1O` (configuration not stated), the growth inhibition in assay [1] (setting [7]) was 15%; in assay [1] (setting [8]), 67%; in assay [1] (at 50.0 µM), 38.5%; in assay [2] (setting [7]), 3%; in assay [2] (setting [8]), 90% (active); in assay [2] (at 50.0 µM) it was 45.4%. The growth inhibition in assay [3] (setting [7]) is 6%; in assay [3] (setting [8]) it was 80% (active); in assay [3] (at 50.0 µM), 54.5%; in assay [4] (setting [7]) it was 0%; in assay [4] (setting [8]), 26%; in assay [4] (at 50.0 µM), 57.5%. Further, the growth inhibition was 21% in assay [5] (setting [7]); 94% (active) in assay [5] (setting [8]); 57.1% in assay [5] (at 50.0 µM); 18% in assay [6] (setting [7]); 89% (active) in assay [6] (setting [8]); -8.5% in assay [6] (at 50.0 µM).

`CN1CCCC1c1cccc(Br)c1` (configuration not stated): the growth inhibition in assay [1] (setting [7]) was -163%; in assay [1] (setting [8]), 81% (active); in assay [1] (at 50.0 µM), 59%; in assay [2] (setting [7]), -51%; in assay [2] (setting [8]), 26%; in assay [2] (at 50.0 µM) it was 17.1%. The growth inhibition was -65% in assay [3] (setting [7]); 37% in assay [3] (setting [8]); 21.6% in assay [3] (at 50.0 µM); -75% in assay [4] (setting [7]); 50% in assay [4] (setting [8]); -1.05% in assay [4] (at 50.0 µM). In addition, the growth inhibition in assay [5] (setting [7]) is -69%; in assay [5] (setting [8]), 54%; in assay [5] (at 50.0 µM), -8.55%; in assay [6] (setting [7]), -125%; in assay [6] (setting [8]), 50%; in assay [6] (at 50.0 µM), 26.1%.

As for `COc1cc(/C=C2/N=C(c3ccccc3)N(C3=NNC4(C(=O)N3)c3ccccc3-c3ccccc34)NC2=O)ccc1O`, the growth inhibition in assay [1] (setting [7]) is 4%; in assay [1] (setting [8]), 3%; in assay [1] (at 50.0 µM), 36.5%; in assay [2] (setting [7]), -1%; in assay [2] (setting [8]), 7%; in assay [2] (at 50.0 µM), -5.05%. The growth inhibition in assay [3] (setting [7]) was 6%; in assay [3] (setting [8]) it was 14%; in assay [3] (at 50.0 µM) it was 7.55%; in assay [4] (setting [7]) it was 3%; in assay [4] (setting [8]), 1%; in assay [4] (at 50.0 µM), -46.6%. The growth inhibition in assay [5] (setting [7]) is -2%; in assay [5] (setting [8]), -7%; in assay [5] (at 50.0 µM) it was 27.4%; in assay [6] (setting [7]), -17%; in assay [6] (setting [8]), 11%; in assay [6] (at 50.0 µM), 20.5%.
